# This is a sample that favours compounds with a hit; in the whole collection about 12% have one here.
# HP1b chromo inh: HTS for Inhibitors of HP1-beta Chromodomain Interactions with Methylated Histone Tails; Chromobox protein homolog 1 (Homo sapiens), P83916; AlphaScreen HP1-beta / biotin-H3K9me3 peptide binding; Potency, µM (doses to about 114 µM), most hits filed as inhibitors; hit rate 0.56% among 390,000; AID 540317, 2011; further: nearly all actives have a fitted effect of over 70% in size
#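 HP1-beta protein (50 nM final) preincubated 30 min at room temperature with biotinylated H3(1-18)K9me3 peptide (50 nM) in PBS pH 7.4, 0.01% Tween-20, then compound added for 30 min. AlphaScreen streptavidin donor/nickel chelate acceptor beads (10 ug/mL final), 30 min dark, luminescence read.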
# G9a block: qHTS Assay for Inhibitors of Histone Lysine Methyltransferase G9a; Histone-lysine N-methyltransferase EHMT2 (Homo sapiens), Q96KQ7; G9a H3K9 monomethylation, AlphaScreen, 2 h; Potency, µM (highest dose often 102 µM), usual class: inhibitors; hit rate 8.8% among 350,000; AID 504332, 2011; further: nearly all actives have a fitted effect of over 75% in size
#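 Readings reflect AlphaScreen signal from monomethyl-H3K9 antibody detection. HMT at 20 nM; substrate b-H3K9 500 nM; cofactor SAM 20 uM; 2 h RT reaction; compounds tested as titrations in qHTS with 15 min preincubation.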
# Sfp PPTase inh: qHTS Assay for Inhibitors of Bacillus subtilis Sfp phosphopantetheinyl transferase (PPTase); 4'-phosphopantetheinyl transferase ffp (Bacillus subtilis), Q9F4F7; Biochemical Sfp PPTase activity, qHTS; Potency, µM, hits mostly inhibitors; hit rate 3.5% among 310,000; AID 1490, 2009;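 further: the enzyme is Sfp with the accession as filed and its product quenches rhodamine fluorescence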
#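 Sfp 15 nM + cpd, 15 min RT; start w/ rhodamine-CoA 5 uM, BHQ-2-YbbR 12.5 uM (final); 50 mM Hepes pH 7.6, 10 mM MgCl2, 0.01% NP-40, 0.01% BSA; read 525/598 nm at 0 and 30 min.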
# BAZ2B block: qHTS Assay for Inhibitors of BAZ2B | AlphaScreen BAZ2B-H3K14Ac peptide displacement | Potency, µM (doses to about 114 µM), hits mostly inhibitors | hit rate 4.4% among 360,000 | AID 504333, 2011; further: nearly all actives have a fitted effect of over 60% in size
#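 Inhibition is scored as reduced AlphaScreen emission. The BAZ2B/b-H3(5-23)K14Ac complex (50 nM each) in PBS pH 7.4, 0.01% Tween-20 meets compound (up to 110 uM) for 30 min at RT before bead addition.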
# PLK1 PBD inh: qHTS for Inhibitors of PLK1-PDB (polo-like kinase 1 - polo-box domain): Primary Screen. hit rate 2.8% among 360,000. Potency, µM, actives largely listed as inhibitors. Serine/threonine-protein kinase PLK1 (Homo sapiens), P53350. Plk1 PBD binding of FITC phosphopeptide, fluorescence polarization; further: series mostly up to about 57 µM; nearly all actives have a fitted effect of over 65% in size
# JMJD2A Tudor: qHTS Assay for Inhibitors of JMJD2A-Tudor Domain. Lysine-specific demethylase 4A (Homo sapiens), O75164. AlphaScreen JMJD2A-Tudor / H3K4me3 peptide binding. Potency, µM (doses to about 114 µM), usual class: inhibitors. hit rate 4.4% among 390,000. AID 504339, 2011; further: nearly all actives have a fitted effect of over 50% in size
# Target sequence (O75164 whole entry, looked up, the tested form may be a part): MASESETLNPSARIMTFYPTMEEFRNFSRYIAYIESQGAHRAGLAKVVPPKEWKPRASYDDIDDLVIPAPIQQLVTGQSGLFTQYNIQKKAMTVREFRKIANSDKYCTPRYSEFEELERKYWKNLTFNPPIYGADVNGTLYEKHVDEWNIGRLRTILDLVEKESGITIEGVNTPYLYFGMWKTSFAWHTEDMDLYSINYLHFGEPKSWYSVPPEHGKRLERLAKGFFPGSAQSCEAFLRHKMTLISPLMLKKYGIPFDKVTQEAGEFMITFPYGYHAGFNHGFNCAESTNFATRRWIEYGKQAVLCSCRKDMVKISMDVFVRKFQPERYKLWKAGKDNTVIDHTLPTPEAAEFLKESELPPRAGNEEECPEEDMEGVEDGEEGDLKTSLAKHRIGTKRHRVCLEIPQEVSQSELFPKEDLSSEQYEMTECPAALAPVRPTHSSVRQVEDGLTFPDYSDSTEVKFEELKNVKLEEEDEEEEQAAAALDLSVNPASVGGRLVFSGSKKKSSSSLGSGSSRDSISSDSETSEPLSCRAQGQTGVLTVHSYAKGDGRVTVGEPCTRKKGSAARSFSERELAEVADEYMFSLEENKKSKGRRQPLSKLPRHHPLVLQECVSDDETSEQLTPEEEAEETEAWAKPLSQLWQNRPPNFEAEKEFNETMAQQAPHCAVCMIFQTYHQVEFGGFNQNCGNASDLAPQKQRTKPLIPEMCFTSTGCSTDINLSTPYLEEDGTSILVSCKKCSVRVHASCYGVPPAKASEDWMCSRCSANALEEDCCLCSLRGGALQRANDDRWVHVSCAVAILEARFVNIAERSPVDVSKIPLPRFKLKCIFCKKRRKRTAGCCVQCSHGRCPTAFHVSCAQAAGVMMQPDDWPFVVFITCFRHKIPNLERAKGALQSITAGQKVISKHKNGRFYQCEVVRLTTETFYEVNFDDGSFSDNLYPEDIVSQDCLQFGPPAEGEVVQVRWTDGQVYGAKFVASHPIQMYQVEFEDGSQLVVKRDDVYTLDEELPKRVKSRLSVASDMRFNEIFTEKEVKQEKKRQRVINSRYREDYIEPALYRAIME
# Numbers stand for hits; – = inactive; ? = inconclusive; · = not tested or not shown; ! = a repeat was not active; [ ] = dose if it differs, or a comment. The call rests on the fitted dose curve; in most records, active means well fitted curve in the direction sought with a large enough effect; inconclusive means small, poorly fitted or top-dose-only effect, or another doubt; inactive means no such curve, though single readings can be large; an effect the other way counts as inactive or inconclusive.
SMILES,HP1b chromo inh,G9a block,Sfp PPTase inh,BAZ2B block,PLK1 PBD inh,JMJD2A Tudor
O=c1[nH]cnc(CN2CCCCC2)c1O,–,·,·,·,–,50.1µM
O=C(Oc1cccc(C(=S)N2CCOCC2)c1)c1cc([N+](=O)[O-])cc([N+](=O)[O-])c1,–,35µM,–,?,?,?
O=c1[nH]c(=O)c2cc([N+](=O)[O-])cc([N+](=O)[O-])c2[nH]1,–,?,–,–,–,–
CCc1cc(=O)oc2cc(C)cc(OCc3nn[nH]n3)c12,–,44.7µM,–,–,–,–
CCN1CCN(c2ccc(S(=O)(=O)N3CCCCC3)cc2NC(=O)CC(C)c2ccccc2)CC1 (stereo unspecified),–,50µM,·,–,–,–
O=C(Cc1ccccc1)NN1C(=O)c2ccccc2C1=O,–,–[12.7 µM],–,–,–,–
Cc1ccc(S(=O)(=O)N2CCN(C(=O)C3CC3C)CC2)c(C)c1 (stereo unspecified),–,–,·,–,–,–
COc1ccc(NC(=O)Cn2nc(-c3ccccc3)c3cnc4ccc(C)cc4c32)cc1,–,–,·,–,·,–
C[C@@H]1CCC[C@]2(O[C@H](CCO)C[C@@H](O)[C@@H]2O)O1,–,·,·,·,·,?
COc1ccc(OC)c(-n2c(-c3ccccc3)n[nH]c2=S)c1,–,?,–,–,–,3.2µM
CCn1c2ccc(F)cc2c2nnc(NN)nc21,–,50µM,?,?,–,?
COC1C(O)C(CO)OC1n1cnc2c(=O)[nH]c(N)nc21 (stereo unspecified),·,·,–,·,·,·
CCC/C=C/c1ccc(CN2C(C)C(=O)N(Cc3cn(CC4CCCCC4)nn3)CCS2(=O)=O)cc1 (stereo unspecified),·,·,·,·,–,·
Cc1cc(C)n(C(=O)CSc2ccc(Cl)cc2)n1,–,·,–,–,–,–
Cc1noc(C)c1S(=O)(=O)N(CC(=O)NCCc1ccc(Cl)cc1)c1ccc(C(C)C)cc1,–,1µM,·,·,·,–
COc1cc(C(=S)N2CCCC2)ccc1OCc1ccc(C)cc1,–,31.6µM,–,–,?,–
Cc1ccc(S(=O)(=O)N2CCCCC2)cc1NS(=O)(=O)c1ccccc1F,–,·,·,·,–,–
CC1(C)CC(=O)C(/C=N/c2ncccc2C(=O)O)=C(O)C1,–,50.1µM,–,–,–,–
CCC1=NNc2cccc3c(OC)ccc1c23,·,25µM,32µM,28µM,·,·
CCCOc1ccc(CNC(=O)c2cc3oc4ccccc4c3n2C)cc1,–,–,·,–,·,–
Nc1cccc(-c2csc(-n3ncc(C(=O)O)c3C(F)(F)F)n2)c1,–,?,–,–,–,–
CCCCN(CC)C(=O)CCn1c(=O)c2cccn2c2cccnc21,–,–,·,–,·,–
CCCCCCN1C=CC=C/C1=C/C=C(C#N)C#N,–,45µM,?,25µM,?,?
c1csc(CN2CCOCC2)c1,?,8.9µM,–,35µM,–,2.8µM
Cc1cccc2sc(NNC(=O)c3ccc4c(c3)OCCO4)nc12,–,10µM,40µM,?,–,?
SMILES,HP1b chromo inh,G9a block,Sfp PPTase inh,BAZ2B block,PLK1 PBD inh,JMJD2A Tudor
CN1CCN(c2ccc([N+](=O)[O-])cc2C(=O)N2CCCCC2)CC1,–,–,–,–,–,–
CC(C)Oc1ccc(CCC(=O)N/N=C/c2ccc3c(c2)OCO3)cc1,–,–,–,–,–,–
COc1ccccc1/C=C/C=N/n1c(-c2ccncc2)n[nH]c1=S,–,1.3µM,–,?,–,10µM
O=C1C=CC2(O[C@H](c3ccccc3)[C@@H](c3ccccc3)O2)[C@H](Sc2ccccc2O)C1,?,·,·,·,2.4µM,79µM
C#CCOCCOCCOCCNc1nc(N2CCN(C(=O)[C@H](CCC(=O)O)n3cc(C(N)Cc4ccc(O)cc4)nn3)CC2)nc(N2CCN(C(=O)[C@H](Cc3ccc(O)cc3)n3cc(C(N)[C@H](C)CC)nn3)CC2)n1 (stereo partly specified),·,–[12.7 µM],–,50µM,·,·
O=C1OC(c2ccco2)=N/C1=C\c1ccc(-c2cccc(C(F)(F)F)c2)o1,–,?,–,?,–,–
CCCCOC(=O)c1ccc(NC(=O)c2cc3c(=O)n4cccc(C)c4nc3s2)cc1,–,–,·,–,·,–
Cc1cnc(CNc2ccnc(-c3cccnc3)n2)cn1,·,–[0.501 µM],–,·,·,·
CCN(CC)CCOC(=O)C1(c2ccc([N+](=O)[O-])cc2)CCCC1,–,12.6µM!,–,–,–,–
Cc1ccccc1NC(=O)c1c(C)[nH]c(=S)c(C#N)c1-c1ccco1,–,1.3µM,56µM,–,?,–
CCOC(=O)c1cnc2ccc(C)cc2c1Sc1ccccc1C(=O)OC,–,–,–,–,26.7µM,?
O=C(CSc1nc2ccsc2c(=O)n1-c1ccc(Br)cc1)NCc1ccccc1,–,–,·,–,·,–
Cc1cc(C)n(-c2ccc(C(=O)OCC(=O)Nc3ccccc3F)cc2)n1,–,·,·,·,–,–
COc1ccc(OC)c(-c2nc(C(=O)NCCCN3CCOCC3)cc3c2[nH]c2ccccc23)c1,–,–[12.7 µM],–,50µM,–,?
O=C(/C=C/c1ccco1)N1CCN(c2ccc(F)cc2)CC1,–,?,18µM,–,–,–
Cn1cccc1C(=O)C(=O)Nc1ccc(Cl)cc1,–,–[0.501 µM],–,–,–,–[11.4 µM]
Cc1ccc(S(=O)(=O)NC(=O)c2ccc(-c3ccc(C)c4ccccc34)o2)cc1,–,50µM,–,?,27µM,45µM

# Assay outcomes: PubChem, National Center for Advancing Translational Sciences (NCATS)
